The nature of test [1]: NCI Yeast Anticancer Drug Screen. Data for the rad50 strain (AID 155).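 Note: 0% = growth of vehicle-only cultures of the same strain.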 Particulars: S. cerevisiae rad50 strain growth inhibition, active compounds read high. A digest of the protocol: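 Growth of the mutant yeast was measured after compound exposure and referenced to vehicle-treated cultures.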
The nature of test [2]: NCI Yeast Anticancer Drug Screen. Data for the mec2-1 strain (AID 157). To be noted: S. cerevisiae mec2-1 strain, active compounds read high. A digest of the protocol:
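Strain: mec2-1 (DNA repair/cell cycle alteration). Compound exposure, then growth measured; inhibition expressed relative to vehicle.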

Test [3] can be described thus: NCI Yeast Anticancer Drug Screen. Data for the sgs1 mgt1 strain (AID 161).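 Note: 0% = growth of cultures given vehicle only.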 Particulars: S. cerevisiae sgs1 mgt1 strain, active compounds read high. A digest of the protocol: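 Read-out: growth inhibition vs vehicle controls. Cells: mutant yeast strain deficient in DNA damage repair.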
Test [4] is described as follows: NCI Yeast Anticancer Drug Screen. Data for the cln2 rad14 strain (AID 165).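 Note: 0% = growth equal to vehicle treated cultures.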 To be noted: S. cerevisiae cln2 rad14 strain, active compounds read high. A digest of the protocol: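 Compounds are applied to the cln2 rad14 yeast strain, and growth is then compared with that of vehicle-treated cultures to give inhibition.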
The nature of test [5]: NCI Yeast Anticancer Drug Screen. Data for the bub3 strain (AID 167). To be noted: S. cerevisiae bub3 mutant strain, active compounds read high. A digest of the protocol: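 Whole-cell yeast assay. The mutant strain was incubated with compounds, and growth inhibition was determined by comparison with vehicle-treated cells.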
Test [6] is described as follows: NCI Yeast Anticancer Drug Screen. Data for the mlh1 rad18 strain (AID 175). Particulars: S. cerevisiae mlh1 rad18 strain growth inhibition, active compounds read high. A digest of the protocol:
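Read-out is yeast growth inhibition, calculated against vehicle-only controls. The compound was applied to a strain engineered with DNA damage repair alterations.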

Where [7] appears, read: at 5.0 µM (retest, dose inferred, filed as 0.5).
Where [8] appears, read: at 50.0 µM (retest, dose inferred, filed as 5.0).

About 79,000 compounds went through this panel and 15% of them were active in at least one assay; those are over-represented in the sample as a whole. A number with no mark means an inactive call. Calls of active or inactive are those of the source. Cut-off read from the data, not from the text of the source: active = growth inhibition above about 70%; inactive = the rest.

Turning to `O=C1c2ccccc2C(=O)c2c(Nc3cc4c5c(ccc6c7ccc8c9c(cc(Nc%10cccc%11c%10C(=O)c%10ccccc%10C%11=O)c(c3c56)c97)-c3ccccc3C8=O)C(=O)c3ccccc3-4)cccc21`, the growth inhibition in test [1] (setting [7]) was 1%; in test [1] (setting [8]), 15%; in test [1] (at 50.0 µM), 16.9%; in test [2] (setting [7]), -5%; in test [2] (setting [8]), -3%; in test [2] (at 50.0 µM), 44%. Besides, the growth inhibition in test [3] (setting [7]) was 2%; in test [3] (setting [8]), -3%; in test [3] (at 50.0 µM) it was -1.9%; in test [4] (setting [7]) it was -6%; in test [4] (setting [8]) it was 4%; in test [4] (at 50.0 µM) it was 40.8%. Further, the growth inhibition in test [5] (setting [7]) was -11%; in test [5] (setting [8]), 6%; in test [5] (at 50.0 µM), 3.1%; in test [6] (setting [7]), -13%; in test [6] (setting [8]), -4%; in test [6] (at 50.0 µM), -4.35%.
In the case of `Cc1nc(N)nn1C`, the growth inhibition was -1% in test [1] (setting [7]); 10% in test [1] (setting [8]); 2.9% in test [1] (at 50.0 µM); 0% in test [2] (setting [7]); -2% in test [2] (setting [8]); 6.1% in test [2] (at 50.0 µM). For the same molecule, the growth inhibition was -3% in test [3] (setting [7]); -1% in test [3] (setting [8]); -3.55% in test [3] (at 50.0 µM); -4% in test [4] (setting [7]); 0% in test [4] (setting [8]); 6.7% in test [4] (at 50.0 µM). The growth inhibition was 0% in test [5] (setting [7]); -2% in test [5] (setting [8]); 44.2% in test [5] (at 50.0 µM); 1% in test [6] (setting [7]); 2% in test [6] (setting [8]); -0.4% in test [6] (at 50.0 µM).
In the case of `CCNC1(C2c3ccccc3-c3ccccc32)c2ccccc2-c2ccccc21`, the growth inhibition in test [1] (setting [7]) was 13%; in test [1] (setting [8]), 84% (active); in test [1] (at 50.0 µM), 20%; in test [2] (setting [7]), -17%; in test [2] (setting [8]) it was 25%; in test [2] (at 50.0 µM), 11.8%. Moreover, the growth inhibition in test [3] (setting [7]) is 4%; in test [3] (setting [8]), 84% (active); in test [3] (at 50.0 µM), 44.1%; in test [4] (setting [7]) it was -12%; in test [4] (setting [8]), 36%; in test [4] (at 50.0 µM), 18.5%. The growth inhibition in test [5] (setting [7]) is -4%; in test [5] (setting [8]) it was 71% (active); in test [5] (at 50.0 µM) it was 58.4%; in test [6] (setting [7]), 30%; in test [6] (setting [8]), 74% (active); in test [6] (at 50.0 µM), 37%.
For `OC1(c2ccccc2)CN(CCl)CC(c2ccccc2)O1` (configuration not stated), the growth inhibition in test [1] (setting [7]) was -2%; in test [1] (setting [8]) it was 7%; in test [1] (at 50.0 µM) it was -10.6%; in test [2] (setting [7]), 0%; in test [2] (setting [8]), 2%; in test [2] (at 50.0 µM), 17.3%. The growth inhibition in test [3] (setting [7]) was -1%; in test [3] (setting [8]) it was 7%; in test [3] (at 50.0 µM), 46%; in test [4] (setting [7]) it was 12%; in test [4] (setting [8]), 15%; in test [4] (at 50.0 µM) it was 10.4%. Also, the growth inhibition in test [5] (setting [7]) was 2%; in test [5] (setting [8]) it was 6%; in test [5] (at 50.0 µM) it was 71.8% (active); in test [6] (setting [7]), -2%; in test [6] (setting [8]) it was 7%; in test [6] (at 50.0 µM), 47.4%.
As to `CC(C)CCCC(C)C1CCC2C3CC=C4OC(=O)CCC4(C)C3CCC12C` (configuration not stated), the growth inhibition is -11% in test [1] (setting [7]); 88% (active) in test [1] (setting [8]); 83.4% (active) in test [1] (at 50.0 µM); -2% in test [2] (setting [7]); 85% (active) in test [2] (setting [8]); 91.8% (active) in test [2] (at 50.0 µM). The growth inhibition in test [3] (setting [7]) was -35%; in test [3] (setting [8]), 93% (active); in test [3] (at 50.0 µM) it was 76.2% (active); in test [4] (setting [7]) it was -2%; in test [4] (setting [8]), 93% (active); in test [4] (at 50.0 µM) it was 85.2% (active). Further, the growth inhibition in test [5] (setting [7]) is -1%; in test [5] (setting [8]) it was 91% (active); in test [5] (at 50.0 µM) it was 86.3% (active); in test [6] (setting [7]) it was -1%; in test [6] (setting [8]) it was 94% (active); in test [6] (at 50.0 µM) it was 90.6% (active).
Consider `CCCCCCCCCCSC(=NCC)NCC`, for which the growth inhibition in test [1] (setting [7]) is 2%; in test [1] (setting [8]) it was 99% (active); in test [1] (at 50.0 µM), 66.9%; in test [2] (setting [7]), 4%; in test [2] (setting [8]), 99% (active); in test [2] (at 50.0 µM), 49.9%. The growth inhibition in test [3] (setting [7]) was 51%; in test [3] (setting [8]), 99% (active); in test [3] (at 50.0 µM), 46.7%; in test [4] (setting [7]), -6%; in test [4] (setting [8]) it was 99% (active); in test [4] (at 50.0 µM) it was 77.3% (active). The growth inhibition is 27% in test [5] (setting [7]); 99% (active) in test [5] (setting [8]); 59% in test [5] (at 50.0 µM); 0% in test [6] (setting [7]); 99% (active) in test [6] (setting [8]); 99.5% (active) in test [6] (at 50.0 µM).
Consider `COc1ccccc1CN1CCCN(Cc2ccccc2OC)C1c1ccccc1F`, for which the growth inhibition in test [1] (setting [7]) was 2%; in test [1] (setting [8]), -2%; in test [1] (at 50.0 µM), 55.9%; in test [2] (setting [7]), -9%; in test [2] (setting [8]), -11%; in test [2] (at 50.0 µM), 43.5%. In addition, the growth inhibition in test [3] (setting [7]) was 4%; in test [3] (setting [8]), 8%; in test [3] (at 50.0 µM), 62.6%; in test [4] (setting [7]) it was 1%; in test [4] (setting [8]), -1%; in test [4] (at 50.0 µM) it was 36.6%. Also, the growth inhibition in test [5] (setting [7]) is 0%; in test [5] (setting [8]), -5%; in test [5] (at 50.0 µM), 78.8% (active); in test [6] (setting [7]), 16%; in test [6] (setting [8]) it was 16%; in test [6] (at 50.0 µM), 41%.
Consider `CC1C=CC(C)C2C(=O)C3C(C)C=CC(C)C3C(=O)C12` (configuration not stated), for which the growth inhibition in test [1] (setting [7]) was 0%; in test [1] (setting [8]), -7%; in test [1] (at 50.0 µM) it was -10.3%; in test [2] (setting [7]) it was 6%; in test [2] (setting [8]) it was 14%; in test [2] (at 50.0 µM) it was -6.45%. Also, the growth inhibition is -1% in test [3] (setting [7]); 9% in test [3] (setting [8]); 3.65% in test [3] (at 50.0 µM); 18% in test [4] (setting [7]); 23% in test [4] (setting [8]); 38.5% in test [4] (at 50.0 µM). Also, the growth inhibition is -12% in test [5] (setting [7]); 0% in test [5] (setting [8]); 18.9% in test [5] (at 50.0 µM); 1% in test [6] (setting [7]); -7% in test [6] (setting [8]); 8.9% in test [6] (at 50.0 µM).
On to `CCCC/C=C(\CCCNCCCC)[Si](C)(C)C`, for which the growth inhibition in test [1] (setting [7]) was 52%; in test [1] (setting [8]) it was 96% (active); in test [1] (at 50.0 µM), 89.9% (active); in test [2] (setting [7]), 49%; in test [2] (setting [8]), 99% (active); in test [2] (at 50.0 µM), 92.8% (active). For the same molecule, the growth inhibition in test [3] (setting [7]) was 77% (active); in test [3] (setting [8]), 99% (active); in test [3] (at 50.0 µM), 93.3% (active); in test [4] (setting [7]) it was 53%; in test [4] (setting [8]) it was 98% (active); in test [4] (at 50.0 µM) it was 90.8% (active). The growth inhibition in test [5] (setting [7]) was 78% (active); in test [5] (setting [8]) it was 99% (active); in test [5] (at 50.0 µM), 91% (active); in test [6] (setting [7]), 81% (active); in test [6] (setting [8]), 98% (active); in test [6] (at 50.0 µM), 90.7% (active).

The values above are taken from PubChem BioAssay (NCI).
